From PubChem BioAssay
PrP UTR inh – inhibition of PrP 5' UTR reporter expression. cell-based PrP 5' UTR mRNA reporter, plate reader. inhibition, % (concentration not given with the values). actives 0.35% (n = 340,000). AID 488862, 2010; in the data active = inhibition above about 52%; note: 0 = median of the neutral control wells
PrPC surface inh – inhibitors of human cell surface prion protein PrPC, primary screen, cell-based, TR-FRET; Major prion protein (Homo sapiens), P04156; TR-FRET read-out; inhibition, % at 13.8 µM; actives 0.43% (n = 370,000); AID 720596, 2013; in the data active = inhibition above about 24%; note: 0% = median of the test wells and 100% = reference compound wells
PfHsp40 rescue – rescue of yeast from PfHsp40 toxicity, primary screen, S. cerevisiae, ATP luminescence; S. cerevisiae expressing PfHsp40, growth rescue; growth rescue, % at 12.5 µM; actives 0.68% (n = 340,000); AID 504582, 2011; in the data active = growth rescue above about 28%, passing the limit was not always enough; inconclusive = no clear call, values can overlap the other calls;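 note: yeast W303a lacking pdr1 and pdr3 grown in galactose medium; growth measured after three days at 30 °C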
Mtb FBA inh – Mtb FBA enzyme inhibitors, primary screen, biochemical, fluorescence, strain H37Rv; Fructose-bisphosphate aldolase (Mycobacterium tuberculosis (strain ATCC 25618 / H37Rv)), …; inhibition, % at 1 µM; actives 2.3% (n = 360,000); purified M. tuberculosis FBA, fluorescence read-out; AID 588726, 2011;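 note: 0% = vehicle and 100% = reference inhibitor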
Target sequence (P9WQA3 whole entry, looked up): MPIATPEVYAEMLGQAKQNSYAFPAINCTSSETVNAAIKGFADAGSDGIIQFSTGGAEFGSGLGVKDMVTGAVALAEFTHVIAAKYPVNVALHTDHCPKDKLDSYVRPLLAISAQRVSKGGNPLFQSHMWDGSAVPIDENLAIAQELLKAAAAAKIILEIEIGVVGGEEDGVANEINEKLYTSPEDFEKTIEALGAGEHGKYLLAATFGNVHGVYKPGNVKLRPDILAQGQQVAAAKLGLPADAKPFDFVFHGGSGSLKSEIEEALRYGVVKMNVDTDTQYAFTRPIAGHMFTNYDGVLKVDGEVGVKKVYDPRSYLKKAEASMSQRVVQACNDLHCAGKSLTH
BJeLR lethal – MLPCN primary cell-based screen for lethality selective to Ras in HRASV12 cells | BJeLR (HRASV12) viability, CellTiter-Glo ATP luminescence, 48 h | inhibition, % (concentration not given with the values) | actives 0.17% (n = 300,000); in the data active = inhibition above about 50%; inconclusive = no clear call, values can overlap the other calls
GDH-TPI counter-1 – GDH-TPI coupling enzyme inhibitors, primary screen, artefact control for M. tuberculosis FBA inhibitor project, biochemical, absorbance, full deck; actives 1.2% (n = 360,000); GDH-TPI coupled enzyme counterscreen, NADH absorbance; inhibition, % at 4.8 µM; in the data active = inhibition above about 30%;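 note: 0% = DMSO wells and 100% = wells lacking the enzyme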
Mtb FBA confirm – M. tuberculosis aldolase blockers, biochemical, fluorescence, strain H37Rv, confirmation. purified M. tuberculosis FBA, fluorescence read-out. actives 78% (n = 5,600). inhibition, % at 1 µM. shares compounds with Mtb FBA inh;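 note: 0% = vehicle wells and 100% = reference inhibitor wells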
GDH-TPI counter-2 – GDH-TPI coupling enzyme inhibitors, artefact control for M. tuberculosis FBA inhibitor project, biochemical, fluorescence, high throughput; shares compounds with Mtb FBA inh; actives 81% (n = 5,600); GDH-TPI coupled enzyme counterscreen; inhibition, % at 1 µM; in the data active = inhibition above about 10%
The depositor's hits bear a star; ? = inconclusive; · = no result shown; + = active, no number. Most compounds without a hit are left out; they make up all but 4.5% or so of the library. Cut-off read from the data, not from the text of the source, unless noted: active = inhibition above about 27%; inactive = the rest.

SMILES	PrP UTR inh	PrPC surface inh	PfHsp40 rescue	Mtb FBA inh	BJeLR lethal	GDH-TPI counter-1	Mtb FBA confirm	GDH-TPI counter-2
CC1CCN(c2oc(-c3ccc(F)cc3)nc2C#N)CC1	-4	11	7	97*	-4	9	-1	-2
CC1CN(S(=O)(=O)c2ccc(C(=O)Nc3ccc(S(=O)(=O)Nc4nccs4)cc3)cc2)CC(C)O1 (stereo not given)	-12	2	1	0	-23	13	·	·
Nc1c(C(=O)NCc2ccco2)c2nc3ccccc3nc2n1CCc1ccccc1	-19	-7	0	72*	-7	8	87*	72*
Cc1cccc2c(C(=O)O)cc(-c3cccnc3)nc12	-34	-9	0	6	-2	4	·	·
CC1CCN(C(=O)COC(=O)c2cc(Cl)cc(Cl)c2N)CC1	-22	11	0	81*	-11	-2	110*	90*
Cc1ccc(N(C)c2nc(N)nc(N)c2N=O)cc1	·	-57	·	·	·	·	·	·
CCC(C)NCC(=O)Nc1ccc(-c2nc3cc(NC(=O)CNC(C)CC)ccc3o2)cc1 (stereo not given)	-22	-5	-1	99*	·	21	148*	110*
COC(CNC(=O)c1ccc2c(c1)ncn2-c1cccc(C)c1)OC	-14	24	0	3	2	6	·	·
CC(=O)Nc1ccc(-c2nc3ccccc3c(=O)o2)cc1	-18	-4	-1	0	-2	4	·	·
O=C(CCC(=O)N/N=C/c1ccco1)N/N=C/c1ccco1	·	3	·	29*	-4	4	76*	64*
CC(C)C1NC(C(=O)O)Cc2c1[nH]c1ccccc21 (stereo not given)	-23	-8	-1	45*	-3	9	164*	142*
O=S(=O)(Nc1cccc(-c2cn3cccnc3n2)c1)c1ccccc1	-11	-8	1	75*	8	15	66*	47*
N#C/C(=C\c1c(N2CCCCC2)nc2ccccn2c1=O)C(=O)NC1CCS(=O)(=O)C1 (stereo not given)	-11	-10	0	6	6	13	·	·
COc1cc(/C=N/n2cc(-c3ccccc3)[nH]c2=S)cc(OC)c1O	-11	0	1	43*	-12	26	80*	64*
CCOc1ccc(-c2cc(C(=O)NCCCn3ccnc3)c3ccccc3n2)cc1	-10	-6	-1	33*	2	-1	43*	33*
CC(=O)NN1C(=O)c2ccccc2NC1c1ccccc1F (stereo not given)	-6	-3	0	34*	4	-3	81*	51*
O=C(N/N=C/c1cccc([N+](=O)[O-])c1)C1COc2ccccc2O1 (stereo not given)	-8	-2	0	3	4	6	·	·
COc1cccc(OCC(=O)NNC(=O)c2ccc3ccccc3c2O)c1	3	-1	-1	29*	-13	12	+	+
CCCNC(=O)Nc1nc2ccccc2s1	-83	-1	-1	4	1	-1	·	·
Cc1cc(=O)oc2cc(NC(=O)COc3cccc(C(F)(F)F)c3)ccc12	-13	3	0	41*	·	16	71*	50*
CCC(=O)NC(c1cccs1)c1cc(Cl)c2ccccc2c1O (stereo not given)	-19	5	2	39*	·	-4	116*	80*
COCCNC(=O)c1c(N)n(/N=C/c2ccc(F)cc2)c2nc3ccccc3nc12	·	3	·	1	6	7	·	·
CCOC(=O)Cn1nc(C)n(-c2ccc(F)cc2)c1=O	-2	-8	0	3	-1	3	·	·
COCCCNC(=O)Cn1cnc2sc(C)c(S(=O)(=O)N3CCN(c4ncccn4)CC3)c2c1=O	3	2	0	27*	1	4	+	+
O=C(CSc1ncnc2ccccc12)c1ccco1	-53	·	1	6	-34	9	·	·
SMILES	PrP UTR inh	PrPC surface inh	PfHsp40 rescue	Mtb FBA inh	BJeLR lethal	GDH-TPI counter-1	Mtb FBA confirm	GDH-TPI counter-2
CN(C)[C@@H]1CCN(c2cccc3c2S(=O)(=O)N2CC[C@@H](C2)O3)C1	·	-6	·	·	·	·	·	·
CCOc1ncccc1C(=O)OCC(=O)NCc1ccccc1	-1	-2	2	-1	·	-14	·	·
S=C(Nc1ccc(Cl)cc1)OC1CCC12CCC(c1ccccc1)CC2 (stereo not given)	·	16	·	·	·	·	·	·
Cc1cc(-c2ccccc2)[nH]c(=O)c1C#N	-2	7	0	69*	7	27	67*	52*
N#Cc1nc(-c2ccco2)oc1N1CCC(Cc2ccccc2)CC1	-17	4	7	30*	2	6	-2	0
Cc1ccc2nc(CNC(=O)C3CCC(=O)N(Cc4ccccc4F)C3)cn2c1 (stereo not given)	-15	4	-1	18	-4	10	·	·
COc1cc(C(=O)N=c2sccn2C)c([N+](=O)[O-])cc1OC	-3	-11	-2	-2	-5	13	·	·
CC1(C(=O)NCc2ccccc2)Cc2c(-c3ccccc3)ccnc2O1 (stereo not given)	·	16	·	2	·	4	·	·
O=C1CCC[C@H]2Cc3nc4cccc(Cl)c4cc3C[C@]23CCCN13	·	-9	·	·	·	·	·	·
Cc1cc(=O)n2[nH]cc(-c3ccccc3)c2n1	-2	1	-1	34*	7	7	73*	60*
CCCCOc1ccc(Cl)cc1CSc1n[nH]c(C)n1	-18	3	-1	2	2	-9	·	·
Cc1cc2nc(-c3ccc(SCC(=O)N4CCN(C(=O)c5ccco5)CC4)nc3)[nH]c2cc1C	-42	6	0	35*	21	48*	44*	27*
CCN(CC)c1ccc2c(C)cc(=O)oc2c1	-4	2	2	108*	·	14	125*	88*
